An excerpt weighted towards active compounds, which were near 4.6% of everything screened.
ABHD5 PLIN5 PPI: blocks binding of human ABHD5 to perilipin-5. Q00G26+Q8WTS1. Split G. princeps luciferase complementation, luminescence, 4 h. inhibition, % at 4 µM. hit rate 0.78% among 360,000. AID 602281;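 active = inhibition above the mean inhibition across every tested compound plus 3 SD, cut at about 22% in these data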;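 note: 0% = DMSO only wells and the 100% control is not disclosed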
Peg3 promoter: reduces Peg3 promoter-driven luciferase expression in HeLa. inhibition, % at 20 µM. HeLa PEG-Prom luciferase reporter, luminescence, overnight. hit rate 1.7% among 360,000;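 active = inhibition of at least 50% at 20 µM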
Mdm2-MdmX inh: disrupts the human Mdm2-MdmX interaction; O15151+Q00987; SaOS-2 split-luciferase Mdm2/MdmX complementation, luminescence; inhibition, % at 8 µM; hit rate 3% among 330,000; AID 485346;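 active = inhibition of at least 50% at 8 µM in the primary screen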
Target sequence (O15151 whole entry, looked up): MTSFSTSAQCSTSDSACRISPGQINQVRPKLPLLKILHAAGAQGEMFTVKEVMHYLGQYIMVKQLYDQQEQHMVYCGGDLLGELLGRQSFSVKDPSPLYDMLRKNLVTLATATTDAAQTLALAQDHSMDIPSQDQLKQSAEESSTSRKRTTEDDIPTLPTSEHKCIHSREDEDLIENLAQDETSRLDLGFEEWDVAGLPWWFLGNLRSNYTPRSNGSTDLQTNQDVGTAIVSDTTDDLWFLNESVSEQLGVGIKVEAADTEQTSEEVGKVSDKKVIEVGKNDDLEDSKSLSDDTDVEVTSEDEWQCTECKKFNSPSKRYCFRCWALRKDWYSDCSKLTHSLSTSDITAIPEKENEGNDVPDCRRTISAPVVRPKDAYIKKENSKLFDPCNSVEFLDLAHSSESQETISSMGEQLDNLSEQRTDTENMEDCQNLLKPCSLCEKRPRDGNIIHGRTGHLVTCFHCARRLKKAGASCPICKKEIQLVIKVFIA
Target sequence (Q00987 whole entry, looked up): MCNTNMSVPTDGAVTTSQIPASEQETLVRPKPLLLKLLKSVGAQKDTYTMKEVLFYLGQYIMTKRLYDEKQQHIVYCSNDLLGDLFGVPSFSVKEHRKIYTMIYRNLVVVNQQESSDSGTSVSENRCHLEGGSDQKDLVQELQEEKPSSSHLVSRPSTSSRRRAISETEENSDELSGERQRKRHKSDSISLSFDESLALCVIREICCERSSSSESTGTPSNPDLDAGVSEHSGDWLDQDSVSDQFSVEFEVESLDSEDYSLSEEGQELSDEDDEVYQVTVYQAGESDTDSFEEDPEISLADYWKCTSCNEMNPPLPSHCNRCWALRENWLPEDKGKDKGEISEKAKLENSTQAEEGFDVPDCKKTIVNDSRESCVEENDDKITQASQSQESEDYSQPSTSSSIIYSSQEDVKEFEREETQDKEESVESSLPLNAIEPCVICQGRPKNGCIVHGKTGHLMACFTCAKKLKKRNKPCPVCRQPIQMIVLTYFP
HIF-2a inh: blocks HIF-2a reporter activity. 786-0 RCC cells HIF-2a reporter, luciferase luminescence, overnight. hit rate 0.72% among 360,000. inhibition, % at 18.8 µM. AID 624352;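 active = inhibition of the luminescence signal of 40% or more relative to plate controls, in a single-dose primary screen at 18.75 µM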
KKLEB tox: reduces viability of KKLEB cystic fibrosis airway cells; activity change (cytotoxicity), % at 5 µM; hit rate 0.36% among 360,000; KKLEB CF airway cells viability, ATPlite luminescence, overnight; active compounds read low; cells stimulated with P. aeruginosa culture filtrate; AID 602141;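 active = corrected activity change at or below -50% at 5 µM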
CF NFkB block: cystic fibrosis NF-kB activation inhibition | KKLEB NF-kB-GFP reporter, PAF-induced, GFP fluorescence overnight | inhibition, % at 5 µM | hit rate 0.86% among 360,000 | AID 588850;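 active = at least 50% inhibition at 5 µM, scaled per plate between neutral and stimulator controls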;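 note: PAF is a Pseudomonas aeruginosa culture filtrate used as stimulus; plate controls were PAF-stimulated DMSO wells for no effect and unstimulated DMSO wells for full effect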
Mdm2-MdmX conf: human Mdm2/MdmX binding inhibition, confirmed; hit rate 55% among 10,000; luminescent assay; shares compounds with Mdm2-MdmX inh; inhibition, % at 8 µM
Full FLuc ctr: counter-screen for Mdm2/MdmX inhibitors: full-length luciferase. shares compounds with Mdm2-MdmX inh. SaOS-2 full-length luciferase counterscreen, luminescence. inhibition, % at 8 µM. hit rate 77% among 6,200;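 active = mean inhibition at 8 µM reaching about 37%, which flags the compound as non-specific, limit read from the data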;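 note: p53-null SaOS-2 cells with luciferase driven by a doxycycline-inducible promoter; compound on cells about two nights before reading with doxycycline added after day one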
CF NFkB conf: CF NF-kB inhibition confirmation, single concentration | KKLEB CF airway cells, PAF-induced NF-kB-GFP fluorescence, overnight | shares compounds with CF NFkB block | hit rate 64% among 1,300 | inhibition, % at 5 µM;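 note: stimulus PAF is a Pseudomonas aeruginosa filtrate and not platelet activating factor; plate controls were DMSO wells with stimulus for no effect and unstimulated DMSO wells for full effect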
* hit, by the source's call; · = no result shown. Cut-off read from the data, not from the text of the source, unless noted: active = inhibition above about 40%; inactive = the rest.

SMILES	ABHD5 PLIN5 PPI	Peg3 promoter	Mdm2-MdmX inh	HIF-2a inh	KKLEB tox	CF NFkB block	Mdm2-MdmX conf	Full FLuc ctr	CF NFkB conf
COc1ccc(NC(=O)COC(=O)c2c3c(nc4ccccc24)CCCC3)cc1	2.8	34.0	37.5	-18.7	13.4	-10.1	·	·	·
COc1ccc(N(Cc2cc(=O)[nH]c3ccccc23)C(=O)CCl)cc1	-3.2	80.3*	100.3*	1.5	-32.8	74.7*	79.3*	62.6*	70.6*
Cc1ccc(-c2nc3ccccc3o2)cc1NC(=S)NC(=O)c1cccs1	-1.1	-254.4	21.5	-254.8	-13.5	20.2	·	·	·
N#Cc1ccc(NC(=S)NC(=O)C2CC2)cc1	-1.9	-16.8	·	-36.9	12.5	2.0	·	·	·
C[C@H](NC(=O)/C=C/[C@H]1O[C@@H](n2ccc(=O)[nH]c2=O)[C@H](O)[C@@H]1O)C(=O)O	-1.2	23.1	·	13.9	17.0	-17.1	·	·	·
Cc1cccc(NC(=O)c2cc(-c3ccc(C)s3)nc3ccccc23)n1	-3.2	46.0	73.4*	-62.1	-7.3	74.1*	59.0*	83.3*	76.0*
COc1cccc(NC(=O)Nc2nnc(CC(=O)NCc3ccccc3)s2)c1	0.7	8.0	55.6*	12.5	-1.5	61.2*	51.2*	35.1	79.9*
COc1ccc(-c2ccccc2[C@H]2[C@@H]3C=CC[C@@H](C)[C@@H]3C(=O)N2Cc2ccccc2)cc1	1.1	33.3	69.3*	6.2	-26.2	60.4*	22.2	·	50.2*
COC(=O)c1sc(N2C(=O)C(O)=C(C(=O)c3ccc(C)o3)C2c2cc(OC)ccc2OC)nc1C (stereo not drawn)	-29.9	2.1	26.5	-24.2	-4.7	17.0	·	·	·
CCCN(CCC)c1ncnc2nc[nH]c12	0.2	5.9	71.8*	27.6	-0.5	65.7*	64.0*	34.6	79.5*
CC(C)c1nc2sc3c(NCc4ccccc4)ncnc3c2c2c1COC(C)(C)C2	-2.9	9.8	18.3	1.8	-28.9	36.3	·	·	·
COc1ccc(-c2oc3ccc(-c4ccc(OC)nc4)cc3c2C#CC2(O)CCCCC2)cc1	-14.2	1.7	64.0*	-1.9	-37.1	64.4*	30.8	·	54.2*
O=C(/C=C/c1ccccc1Cl)c1ccc(O)cc1	16.2	-70.9	55.2*	-237.0	-9.8	59.2*	11.7	·	-37.9
Cc1cc(-c2cc(NC=O)c3ncc(-c4cccc(C(=O)NCCN(C)C)c4)n3c2)cc(C)c1O	4.8	-26.0	·	37.6	-0.8	-36.1	·	·	·
O=C(NC1CC1)c1ccc2c(Cl)c3c(nc2c1)CCCC3	2.1	-140.2	-23.2	-171.1	4.0	-10.0	·	·	·
O=C(c1cn(-c2ccccc2)nc1-c1ccccc1)n1nnc2ccccc21	2.5	30.4	-1.8	11.8	-9.5	32.1	·	·	·
Cc1ccc(N=Nc2cc(C)ccc2O)c(C)c1	1.8	-257.5	-5.7	-119.1	15.1	-7.7	·	·	·
O=C(Nc1ccc(F)cc1)Nc1ccc(N2CCCC2)c(S(=O)(=O)Nc2ccccc2Cl)c1	-4.1	42.2	91.3*	-14.8	-16.0	60.2*	65.5*	20.4	70.6*
O=C(O)C(Cc1ccccc1)N=C(NS(=O)(=O)c1ccccc1)c1ccccc1 (stereo not drawn)	7.6	-6.0	3.3	8.8	-4.8	8.7	·	·	·
CN(C)c1ncc(S(=O)(=O)c2ccc(Cl)cc2)c(-c2ccccc2)n1	-6.3	23.3	21.7	10.6	-7.8	12.7	·	·	·
COc1ccc(C(=O)Nc2cccc(NC(=O)c3ccc(OC)c(OC)c3)n2)cc1OC	2.9	13.6	55.4*	-84.7	0.1	83.9*	49.1*	89.2*	62.1*
COc1cc(CC(=O)OCC(=O)c2ccc(F)cc2)cc(OC)c1OC	-0.8	-1.2	13.7	8.3	-3.7	24.8	·	·	·
CCCn1c(=N)n(CC(=O)OCC)c2ccccc21	0.2	-2.7	24.7	-1.1	-11.6	4.8	·	·	·
COCCCN=C1NN=C(c2cc(C)n(Cc3ccccc3Cl)c2C)CS1	-2.1	-202.5	78.7*	-76.4	-13.5	53.5*	76.5*	79.8*	60.4*
CCN(CC)c1ccc(CNc2nc3ccccc3n2CCN2CCCCC2)cc1	0.7	44.0	89.0*	1.1	-44.7	55.0*	48.5*	76.6*	36.8
SMILES	ABHD5 PLIN5 PPI	Peg3 promoter	Mdm2-MdmX inh	HIF-2a inh	KKLEB tox	CF NFkB block	Mdm2-MdmX conf	Full FLuc ctr	CF NFkB conf
CC(CCc1ccccc1)NC(=O)COC(=O)c1ccc(NC(=O)CC#N)cc1 (stereo not drawn)	1.0	0.6	11.5	7.5	15.4	-28.5	·	·	·
O=C1N(c2ccccc2C(F)(F)F)O[C@]1(c1ccccc1)C1CCCCC1	4.9	65.4*	85.4*	22.1	6.2	54.0*	62.0*	50.8*	64.1*
CCCNC(=O)C1(C)CCCN(C(=O)c2c(F)ccc(C)c2F)C1 (stereo not drawn)	-12.7	6.3	·	6.5	-11.0	9.7	·	·	·
COCCNCC#CCOc1ccc(OC)cc1	-0.7	1.2	-3.0	-3.4	2.7	5.2	·	·	·
COc1ccc(-c2ccc(F)cc2)cc1[C@H]1[C@H]2C=CC[C@@H](C)[C@@H]2C(=O)N1Cc1ccccc1	-13.0	16.0	60.9*	11.2	-1.9	75.1*	44.3*	50.1*	35.4
CC(C)(O)C#Cc1ccc([C@@H]2C[C@H]3CN(c4ccccc4)C(=O)[C@]34CCCN24)s1	-10.6	102.8*	63.6*	-6.9	-0.7	60.2*	41.4*	60.0*	44.3*
CC(=O)c1ccc(S(=O)(=O)NCCC(=O)OCC(=O)N2CCCC2=O)cc1	-2.3	-2.5	4.5	-2.6	-2.8	-22.0	·	·	·
Cc1cc2ccccn2c1C(=O)c1ccc(NN)c([N+](=O)[O-])c1	-0.7	30.6	61.7*	3.8	-8.0	55.8*	28.1	·	10.4
NC(=O)c1nc(-c2cccs2)nc2c1[nH]c(=O)n2-c1ccc(F)cc1	1.3	43.4	100.3*	5.9	-41.9	53.0*	67.0*	81.5*	1.9
COc1ccc2[nH]c3c(c2c1)CCN1C(=O)C(CC(=O)NCCC2=CCCCC2)C[C@H](C(=O)N2CCCCC2)[C@@]31CCc1ccccc1 (stereo partly drawn)	-3.0	27.2	87.7*	1.6	-48.9	55.6*	-33.2	·	80.9*
COc1ccc(-c2cn[nH]c2-c2ccc(OC)cc2O)cc1	-2.1	28.3	70.7*	9.1	-5.0	72.4*	61.9*	32.5	79.8*
C[C@H](O)[C@@H]1CN2CCc3c([nH]c4ccccc34)[C@@H]2C[C@@H]1N(C)C(=O)Nc1ccc(F)cc1	9.0	-0.9	·	10.4	-7.1	0.7	·	·	·

Screening data from PubChem.
